Consider 47 molecules from article PMC11995724, “Antibiotic target discovery by integrated phenotypic and activity-based profiling of electrophilic fragments” (Cell chemical biology, 2025).

Screen size: about 3,200 compounds; about 110 (3.4%) showed an effect of 50% or more. The sample as a whole holds a higher share of strong results than the screen did.

This experiment concerns T1, V. cholerae SAD30.
T1 construct: SAD30
More on the design: species or system S. aureus MSSA476 (TSB) or V. cholerae SAD30 (LB); 384-well bacterial growth screen at 25 uM, OD600 relative to DMSO control. To be noted: relative growth, OD600, LB; 25 µM; inhibitor.
Consider `N#CC(=Cc1ccc(C#N)cc1)C(=O)Nc1cccc(Cl)c1Cl` [8-J05, 2-cyano-3-(4-cyanophenyl)-N-(2,3-dichlorophenyl)prop-2-enamide], for which the “% of control remaining” value turned out to be 72.9436%.

For the molecule `Cc1cccc(Cl)c1CCCNC(=O)CCl` [7-F04, 2-chloro-N-[3-(2-chloro-6-methylphenyl)propyl]acetamide], the “% of control remaining” value was found to be 91.9874%.

As for `CC(Cl)C(=O)NCC1CN(c2nncs2)CCO1` (stereo not drawn) [7-O03, 2-chloro-N-{[4-(1,3,4-thiadiazol-2-yl)morpholin-2-yl]methyl}propanamide], the “% of control remaining” value was 90.798%.

Turning to `C=CCNC(=O)C(C#N)=Cc1ccc(C)s1` [9-F05, 2-cyano-3-(5-methylthiophen-2-yl)-N-(prop-2-en-1-yl)prop-2-enamide], the “% of control remaining” value worked out at 77.8382%.

On to `C=CC(=O)NCCC(=O)N1CCCN(c2cccnn2)CC1` [2-P16, N-{3-oxo-3-[4-(pyridazin-3-yl)-1,4-diazepan-1-yl]propyl}prop-2-enamide], for which the “% of control remaining” value was 95.7541%.

With `COc1cccc(N2C(=O)C=CC2=O)c1` [10-K03, 1-(3-methoxyphenyl)-2,5-dihydro-1H-pyrrole-2,5-dione], the “% of control remaining” value came to 23.8457%.

Regarding `COc1cc(Cl)c(C)cc1NC(=O)C(C)Cl` (stereo not drawn) [6-C15, 2-chloro-N-(4-chloro-2-methoxy-5-methylphenyl)propanamide], the “% of control remaining” value amounted to 86.6054%.

On to `C=CCNC(=O)C(C#N)=Cc1cccc(C(F)(F)F)c1` [8-L09, 2-cyano-N-(prop-2-en-1-yl)-3-[3-(trifluoromethyl)phenyl]prop-2-enamide], for which the “% of control remaining” value stood at 71.8559%.

In the case of `Cc1nn(CCC(=O)N2CCSSCC2)c(C)c1[N+](=O)[O-]` [10-J05, 3-(3,5-dimethyl-4-nitro-1H-pyrazol-1-yl)-1-(1,2,5-dithiazepan-5-yl)propan-1-one], the “% of control remaining” value is recorded as 92.1099%.

On to `COc1cc2c(cc1NC(=O)C(C)Cl)oc1ccccc12` (stereo not drawn) [6-G09, 2-chloro-N-{4-methoxy-8-oxatricyclo[7.4.0.0,2,7]trideca-1(9),2(7),3,5,10,12-hexaen-5-yl}propanamide], for which the “% of control remaining” value is reported as 55.9674%.

With `Cc1cc(C(=O)CCl)c(C)n1-c1ccc(Cl)cc1` [10-H18, 2-chloro-1-[1-(4-chlorophenyl)-2,5-dimethyl-1H-pyrrol-3-yl]ethan-1-one], the “% of control remaining” value is 103.331%.

Consider `CC(=O)Nc1cccc(N2C(=O)C=CC2=O)c1` [10-D09, N-[3-(2,5-dioxo-2,5-dihydro-1H-pyrrol-1-yl)phenyl]acetamide], for which the “% of control remaining” value stood at 85.564%.

Consider `COc1ccc(CCN2C(=O)C=CC2=O)cc1` [10-A05, 1-[2-(4-methoxyphenyl)ethyl]-2,5-dihydro-1H-pyrrole-2,5-dione], for which the “% of control remaining” value is listed as 35.8465%.

On to `Cc1cc(C=C(C#N)C(N)=O)c(C)n1-c1cccc2ccccc12` [9-I12, 2-cyano-3-[2,5-dimethyl-1-(naphthalen-1-yl)-1H-pyrrol-3-yl]prop-2-enamide], for which the “% of control remaining” value turned out to be 52.4133%.

As to `Cc1cc(C(=O)CCl)c(C)n1CCc1ccc(F)cc1` [10-G14, 2-chloro-1-{1-[2-(4-fluorophenyl)ethyl]-2,5-dimethyl-1H-pyrrol-3-yl}ethan-1-one], the “% of control remaining” value is 97.7206%.

As to `O=C(CCl)Nc1cc2c(cc1[N+](=O)[O-])OCCCO2` [4-O05, 2-chloro-N-(8-nitro-3,4-dihydro-2H-1,5-benzodioxepin-7-yl)acetamide], the “% of control remaining” value was 108.001%.

In the case of `N#CC(=Cc1ccsc1)C(=O)Nc1ccccc1Cl` [9-O05, N-(2-chlorophenyl)-2-cyano-3-(thiophen-3-yl)prop-2-enamide], the “% of control remaining” value was 98.9123%.

In the case of `COC(=O)c1cccc(C(=O)CCl)c1` [10-I11, methyl 3-(2-chloroacetyl)benzoate], the “% of control remaining” value is on record as 32.4177%.

Regarding `CCc1nocc1CN(C)C(=O)CCl` [5-B11, 2-chloro-N-[(3-ethyl-1,2-oxazol-4-yl)methyl]-N-methylacetamide], the “% of control remaining” value turned out to be 90.6168%.

Consider `O=C1C=CC(=O)N1c1ccc(F)cc1F` [10-F15, 1-(2,4-difluorophenyl)-2,5-dihydro-1H-pyrrole-2,5-dione], for which the “% of control remaining” value worked out at 26.4952%.

`C=CC(=O)NCc1ccc(S(=O)(=O)NC2CC2)cc1` [2-P19, N-{[4-(cyclopropylsulfamoyl)phenyl]methyl}prop-2-enamide]: the “% of control remaining” value came out at 96.8349%.

With `COc1ccc(NC(=O)CCl)c([N+](=O)[O-])c1` [4-I21, 2-chloro-N-(4-methoxy-2-nitrophenyl)acetamide], the “% of control remaining” value is 107.311%.

With `Cl.O=C(CCl)c1ccncc1F` [10-I09, 2-chloro-1-(3-fluoropyridin-4-yl)ethan-1-one hydrochloride], the “% of control remaining” value turned out to be 0%.

Take `CC(Cl)C(=O)N1CCN(c2cc(-c3ccccc3F)n[nH]2)CC1` (centres unmarked) [6-N20, 2-chloro-1-{4-[3-(2-fluorophenyl)-1H-pyrazol-5-yl]piperazin-1-yl}propan-1-one]: the “% of control remaining” value was 84.7853%.

For `Cc1cc(C(=O)CCl)c(C)n1C(C)c1ccccc1` (stereo not drawn) [10-P17, 2-chloro-1-[2,5-dimethyl-1-(1-phenylethyl)-1H-pyrrol-3-yl]ethan-1-one], the “% of control remaining” value is reported as 96.4738%.

For `C=CC(=O)NCc1cn([C@@H]2COC[C@H]2OC)nn1` [1-J17, N-({1-[(3R,4S)-4-methoxyoxolan-3-yl]-1H-1,2,3-triazol-4-yl}methyl)prop-2-enamide], the “% of control remaining” value amounted to 85.0523%.

Take `Cc1cc(C(=O)CCl)c(C)s1` [10-K16, 2-chloro-1-(2,5-dimethylthiophen-3-yl)ethan-1-one]: the “% of control remaining” value came to 28.6772%.

In the case of `O=C1C=CC(=O)N1c1ccc(Oc2ccccc2)cc1` [10-F17, 1-(4-phenoxyphenyl)-2,5-dihydro-1H-pyrrole-2,5-dione], the “% of control remaining” value turned out to be 26.1835%.

Turning to `CN(C)C(=O)c1csc(C(=O)CCl)c1` [10-I07, 5-(2-chloroacetyl)-N,N-dimethylthiophene-3-carboxamide], the “% of control remaining” value is 105.981%.

As for `O=C1C=CC(=O)N1c1cc(C(F)(F)F)ccc1Cl` [10-G09, 1-[2-chloro-5-(trifluoromethyl)phenyl]-2,5-dihydro-1H-pyrrole-2,5-dione], the “% of control remaining” value stood at 26.3394%.

Turning to `Cl.O=C(CCl)c1ccncc1` [10-M09, 2-chloro-1-(pyridin-4-yl)ethan-1-one hydrochloride], the “% of control remaining” value is reported as -0.1559%.

As to `Cc1c(Cl)cccc1NC(=O)CNC(=O)CCl` [5-N20, 2-chloro-N-{[(3-chloro-2-methylphenyl)carbamoyl]methyl}acetamide], the “% of control remaining” value is 102.049%.

As for `O=C(c1ccccc1)c1cc(Cl)ccc1N1C(=O)C=CC1=O` [10-M16, 1-(2-benzoyl-4-chlorophenyl)-2,5-dihydro-1H-pyrrole-2,5-dione], the “% of control remaining” value came to 57.9778%.

Take `CC(C)NC(=O)C(C#N)=Cc1cccs1` [8-H15, 2-cyano-N-(propan-2-yl)-3-(thiophen-2-yl)prop-2-enamide]: the “% of control remaining” value came to 71.0401%.

Regarding `COc1ccccc1CN(C)C(=O)CCl` [6-C09, 2-chloro-N-[(2-methoxyphenyl)methyl]-N-methylacetamide], the “% of control remaining” value amounted to 89.7905%.

For the molecule `COC(=O)c1cc(C(=O)CCl)c(C)o1` [10-G13, methyl 4-(2-chloroacetyl)-5-methylfuran-2-carboxylate], the “% of control remaining” value is reported as 43.6392%.

As to `C=CC(=O)N1CCC(C(=O)N2CCN(c3ccnc(C)n3)CC2)CC1` [2-L06, 1-{4-[4-(2-methylpyrimidin-4-yl)piperazine-1-carbonyl]piperidin-1-yl}prop-2-en-1-one], the “% of control remaining” value is reported as 88.9607%.

As to `Cc1ccc(C=C(C#N)C(=O)Nc2ccccc2C)cc1` [8-G16, 2-cyano-N-(2-methylphenyl)-3-(4-methylphenyl)prop-2-enamide], the “% of control remaining” value is reported as 72.8076%.

Regarding `COc1cccc(NC(=O)C(C)Cl)c1` (centres unmarked) [6-I03, 2-chloro-N-(3-methoxyphenyl)propanamide], the “% of control remaining” value was determined as 100.863%.

With `CC(CO)(Cc1ccc(F)cc1)NC(=O)CCl` (centres unmarked) [7-F06, 2-chloro-N-{2-[(4-fluorophenyl)methyl]-1-hydroxypropan-2-yl}acetamide], the “% of control remaining” value stood at 78.5065%.

For `CS(=O)(=O)N1CCc2cc(C(=O)CCl)ccc21` [10-B19, 2-chloro-1-(1-methanesulfonyl-2,3-dihydro-1H-indol-5-yl)ethan-1-one], the “% of control remaining” value is listed as 18.0791%.

For the molecule `O=C(CCl)N1CCC1c1cccc(F)c1` (stereo not drawn) [5-K10, 2-chloro-1-[2-(3-fluorophenyl)azetidin-1-yl]ethan-1-one], the “% of control remaining” value was determined as 86.5819%.

Regarding `O=C(CCl)c1ccc2c(c1)-c1ccccc1C2` [10-H17, 2-chloro-1-(9H-fluoren-3-yl)ethan-1-one], the “% of control remaining” value turned out to be 91.4865%.

Take `CC(Cl)C(=O)N1CCN(S(=O)(=O)c2ccccc2)CC1` (centres unmarked) [6-B12, 1-[4-(benzenesulfonyl)piperazin-1-yl]-2-chloropropan-1-one]: the “% of control remaining” value is reported as 88.4254%.

As to `O=C(O)C(c1ccccc1)N1C(=O)C=CC1=O` (stereo not drawn) [10-E21, 2-(2,5-dioxo-2,5-dihydro-1H-pyrrol-1-yl)-2-phenylacetic acid], the “% of control remaining” value was determined as 103.487%.

`O=C(CCl)c1ccc2c(c1)CCN(C(=O)C(F)(F)F)C2` [10-E09, 1-[6-(2-chloroacetyl)-1,2,3,4-tetrahydroisoquinolin-2-yl]-2,2,2-trifluoroethan-1-one]: the “% of control remaining” value turned out to be 98.6558%.

As to `CC(C)NC(=O)C(C#N)=Cc1ccccc1` [8-L05, 2-cyano-3-phenyl-N-(propan-2-yl)prop-2-enamide], the “% of control remaining” value was 76.8865%.
